SARS PLpro yeast = inhibitors of SARS-CoV papain-like protease in yeast | S. cerevisiae expressing SARS-CoV PLpro, growth rescue | Potency, µM (highest dose often 32.9 µM), hits mostly activators | 330,000 tested, 0.19% active | AID 485353; calls by dose curve; further: nearly all actives have a fitted effect of over 55% in size
CHX counter = counter-screen hit for Shiga toxin inhibitors, cycloheximide; cell reporter, cycloheximide protein synthesis inhibition counterscreen; max response, %; 300,000 tested, 12% active; AID 2314; in the data active means max response mostly above about 13%, no sharp cut-off; inactive means mostly below about 14%; further: read at 38.3 µM for the half of the compounds with a filed dose
Shiga toxin inh = inhibitors of Shiga toxin in Vero cells. 290,000 tested, 9.2% active. inhibition, % at 38.7 µM. Vero cells, Shiga toxin protein synthesis inhibition reporter. AID 2315; in the data active means inhibition mostly above about 28%, no sharp cut-off; inactive means mostly below about 43%
NS1 inh = inhibitors of influenza NS1 protein function; 270,000 tested, 0.4% active; Potency, µM (highest dose often 46.1 µM); calls by dose curve; further: actives are rising curves; nearly all actives have a fitted effect of over 50% in size
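A cell-based growth assay was used: compounds that relieve NS1-induced slow growth of budding yeast raise OD600. Assay medium was yeast nitrogen base with ammonium sulphate and -URA supplement, pH 6.0, with 2% galactose.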
Pf growth 48h = inhibits P. falciparum growth in the first generation, 48 h. P. falciparum luciferase growth in erythrocytes, 48 h. Potency, µM (doses to about 28.7 µM), actives largely listed as inhibitors. 310,000 tested, 5.9% active. AID 504832
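First compound was added to culture medium, then infected red cells at 0.1% parasitemia and 2% hematocrit (final). After incubation at 37 C under 5% CO2, luciferase detection reagent was dispensed and light output recorded.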
Pf growth 96h = P. falciparum growth inhibition at 96 hour, primary screen for plastid delayed-death inhibitors. P. falciparum luciferase reporter growth, 96 h. Potency, µM (series often up to 28.7 µM), hits mostly inhibitors. 320,000 tested, 6.9% active. AID 504834
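96 h incubation, 37 C, 5% CO2, of luciferase-reporter P. falciparum-infected RBCs (2% hematocrit, 0.05% parasitemia final) with test compounds; endpoint luminescence.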
Of the large screens only hits and unclear results are named; the others gave an inactive call. A selection: hits, their analogues and other compounds. The true share with any hit is near 21%. Unless noted, the call rests on the fitted dose curve; in most records, active means well fitted inhibition curve with a large enough effect; inconclusive means small, poorly fitted or top-dose-only effect, or another doubt; inactive means no such curve, though single readings can be large or run the other way.

N/C(CN1CCCC1=O)=N\OC(=O)c1ccc(Cl)c(Cl)c1	CHX counter 23
Cc1ccc(C(=O)N2CCN(c3ccc(NC(=S)NC(=O)c4cccs4)cc3)CC2)cc1	Pf growth 48h inconclusive
CS(=O)(=O)CCNCc1ccc(-c2ccc3ncnc(Nc4ccc(OCc5cccc(F)c5)c(Cl)c4)c3c2)o1	none (no result: SARS PLpro yeast, CHX counter, Shiga toxin inh, NS1 inh)
CCCCN(C(=O)c1c(C)noc1C)c1c(N)n(CCCC)c(=O)[nH]c1=O	none (no result: CHX counter, Shiga toxin inh, NS1 inh)
COc1ccc(-c2csc(Nc3cc(C)ccn3)n2)cc1C	CHX counter 62, Shiga toxin inh 120, Pf growth 48h inconclusive
O=C(Oc1ccc([N+](=O)[O-])cc1)c1cc(-c2ccccc2)nc2ccccc12	none
O=C(CCC1CCCCC1)Nc1nccs1	CHX counter 29.4, Shiga toxin inh 76.6
CCN(CC)CCCNC(=O)c1ccc(N2CCCCC2)c(NS(=O)(=O)c2ccc(C)cc2)c1	Pf growth 48h inconclusive, Pf growth 96h inconclusive (no result: NS1 inh)
Cc1cc(C)c(NC(=O)C2CCCN2CCOC(=O)c2ccccc2)c(C)c1 (configuration not stated)	none
Cc1cccc(N/C=C/c2onc(C)c2[N+](=O)[O-])c1	CHX counter 31, Shiga toxin inh 89 (no result: SARS PLpro yeast)
Cc1ccc(N=C(NO)c2nonc2N)c(C)c1	none
COc1ccc(-c2csc(NC(=O)COC(=O)c3ccco3)n2)cc1	CHX counter 50, Shiga toxin inh 43
O=C(NCc1cccnc1)C1CC(c2ccc(Cl)c(Cl)c2)=NO1 (configuration not stated)	Pf growth 96h inconclusive
COc1ccc(-c2nc(-c3ccc(NC(=O)c4ccc(Br)o4)cc3)no2)cc1OC	CHX counter 29.1, Shiga toxin inh 46.1, Pf growth 48h inconclusive, Pf growth 96h inconclusive
CC(=O)Nc1ccc2nc(-c3ccccn3)[nH]c2c1	CHX counter 46, Shiga toxin inh 74, Pf growth 96h inconclusive
Cc1cc2[nH]c(=O)c(=O)[nH]c2cc1S(=O)(=O)N1CCN(c2cccc(C)c2C)CC1	Pf growth 48h inconclusive, Pf growth 96h 4.7µM
O=C(Cn1nnc2ccccc21)c1ccccc1	CHX counter 20
CC(Nc1nc2ccccc2n2cnnc12)c1ccccc1 (configuration not stated)	CHX counter 20, Shiga toxin inh 35
CCOC(=O)c1nnn(-c2nonc2N)c1-c1ccc(Cl)cc1	Pf growth 48h 12µM, Pf growth 96h inconclusive (no result: NS1 inh)
COc1ccccc1-n1cnnc1SCC(=O)Nc1cccc(S(N)(=O)=O)c1	none
CCOc1cc(/C=C2/C(=O)ON=C2C)ccc1O	Pf growth 96h 0.093µM
Cc1cccc(CSc2nc3sc(C)c(C)c3c(=O)n2Cc2ccco2)c1	Pf growth 48h 15µM (no result: Pf growth 96h)
CCOc1ccc(NC(=O)c2ccc(NC(=O)c3cn4c5c(c(N6CCN(C)CC6)c(F)cc5c3=O)OCC4C)cc2)cc1 (configuration not stated)	Pf growth 48h 2.3µM, Pf growth 96h 2.6µM
COc1ccc(C(=O)NNS(=O)(=O)c2ccccc2)cc1OC	none (no result: Shiga toxin inh)
O=C(Nc1ccc(NC(=O)c2ccc([N+](=O)[O-])o2)cc1Cl)c1ccco1	Pf growth 48h 12µM
CCn1c(=O)cc(SCC(=O)NCc2ccco2)c2ccccc21	Pf growth 96h inconclusive
O=C(O)C(Cc1ccc(O)cc1)N1C(=O)c2ccccc2C1=O (configuration not stated)	none (no result: Pf growth 48h)
COc1ccccc1NC(=S)N/N=C/c1ccc(O)cc1	CHX counter 69, Shiga toxin inh 40
O=C1CCCN1CC1CCN(Cc2nc(CC3CC3)no2)CC1	Shiga toxin inh 48, Pf growth 48h inconclusive, Pf growth 96h inconclusive
Cc1c(C(=O)N2CCC3(CC2)CC(=O)c2ccccc2O3)cccc1[N+](=O)[O-]	Pf growth 96h inconclusive (no result: CHX counter, Shiga toxin inh, NS1 inh)
O=C(Nc1ccc(NC(=O)c2ccccc2Cl)nc1)c1ccco1	CHX counter 17, Shiga toxin inh 69
Cc1cc(NC(=O)CCCn2cnc([N+](=O)[O-])n2)no1	none
CCOc1ccc(S(=O)(=O)N2CCCCC2)cc1NC(=O)CC1OC(=O)c2ccccc21 (configuration not stated)	none (no result: CHX counter, Shiga toxin inh, NS1 inh)
CCOc1ccc(Cl)cc1/C=N/NC(=O)CNC(=O)c1ccccc1	none
COCCn1c(=O)c2c(nc3n2CC(C)CN3CCc2ccccc2)n(C)c1=O (configuration not stated)	Pf growth 96h inconclusive
Cc1nn(C(C)C(=O)NCCc2cccs2)c(=O)c2nn(-c3ccccc3)c(C)c12 (configuration not stated)	Pf growth 96h 13µM
CCCCNC(=O)C(C)N(CCN(C)C)C(=O)CCCN1C(=O)NC(c2ccc([N+](=O)[O-])cc2)C(C(=O)OCc2ccccc2)=C1C (configuration not stated)	none (no result: CHX counter, Shiga toxin inh, NS1 inh, Pf growth 48h, Pf growth 96h)
O=C(COC(=O)CN1C(=O)C2CCCCC2C1=O)NNC(=O)c1ccc(Cl)cc1 (configuration not stated)	Pf growth 48h inconclusive (no result: CHX counter, Shiga toxin inh, NS1 inh)
COc1ccccc1OCC(=O)Nc1sc2c(c1C(N)=O)CCC2	none (no result: CHX counter, Shiga toxin inh, NS1 inh, Pf growth 48h, Pf growth 96h)
CCOc1ccccc1C1c2[nH]c3ccccc3c2C[C@H]2C(=O)N(C3CC3)CC(=O)N12 (some centres not stated)	Pf growth 48h inconclusive, Pf growth 96h 9.3µM
Cc1[nH]c2ccc(C(=O)N3CCCCC3)cc2c1C	CHX counter 39, Shiga toxin inh 107 (no result: NS1 inh)
CCOC(=O)c1c(NC(=O)CN2CCCCC2)sc(C)c1C	none
Nc1c(C(=O)Nc2ccccc2F)sc2nc(-c3ccco3)ccc12	CHX counter 47, Shiga toxin inh 97
CN(CC#CC(O)(c1ccccc1)c1ccccc1)C(C)(C)C	none
Cc1ccccc1OCC(=O)NCCCNC(=O)c1cccnc1	none
N/C(=N\OC(=O)CCC1CCCC1)c1ccc(Br)cc1	Pf growth 48h inconclusive, Pf growth 96h inconclusive
Cc1ccc(NC(=O)CSCC(=O)NCc2ccco2)cc1	none (no result: CHX counter, Shiga toxin inh, NS1 inh)
COc1ccc2oc(C(=O)OCC(=O)N(C)CC(=O)Nc3ccc(C)cc3)c(C)c2c1	none (no result: CHX counter, Shiga toxin inh, NS1 inh)
COc1ccc(Cc2nnc(SCC(=O)NCc3ccco3)o2)cc1	none (no result: Pf growth 96h)
Oc1ccc(/C=N/Nc2ncnc3nc[nH]c23)cc1	CHX counter 35
O=C(CCN1CCCCC1)c1ccc2c(c1)OCCO2	none
CC(C)(C)OC(=O)N/N=C\c1ccc(OC(=O)c2cccs2)cc1	Shiga toxin inh 97, Pf growth 96h 12µM
O=C(NC1CC(=O)N(c2cccc(F)c2)C1)C(=O)c1c[nH]c2ccccc12 (configuration not stated)	none (no result: CHX counter, Shiga toxin inh, NS1 inh)
CCN(CC)CCN(C(=O)c1ccc(CN2CCCCC2)o1)C(C(=O)NC1CCCCC1)c1ccc(F)cc1 (configuration not stated)	CHX counter 42, Shiga toxin inh 60
COc1ccccc1/C=C/C(=O)OCC(=O)N1c2ccccc2CC1C (configuration not stated)	none (no result: CHX counter, Shiga toxin inh, NS1 inh)
CCC(C(=O)NCCCN1CCCCCC1)n1nc(C)c2sc3ccccc3c2c1=O (configuration not stated)	none
Clc1ccc(CN2CCC(Cc3ccccc3)CC2)cc1	Pf growth 96h 8.3µM
Nc1nc2ccc(-c3nc4ccccc4o3)cc2s1	CHX counter 36, Shiga toxin inh 13
CCOc1ccc(N(CC(=O)Nc2cccc(OC)c2)S(=O)(=O)c2c(C)noc2C)cc1	Pf growth 48h inconclusive, Pf growth 96h 0.83µM
CCN(CC(=O)Nc1c(F)cccc1F)C(=O)c1cccc(S(=O)(=O)N2CCCCCC2)c1	Pf growth 48h inconclusive, Pf growth 96h inconclusive (no result: CHX counter, Shiga toxin inh, NS1 inh)
Cc1ccccc1OCC(O)CN1CCN(CC(O)COc2ccccc2C)C(C)C1 (configuration not stated)	Pf growth 48h 9.28µM, Pf growth 96h inconclusive

Compound activity (PubChem)
